From PubChem BioAssay (NCI)
The panel holds about 83,000 compounds, 20% with a hit somewhere; the sample as a whole holds those more often.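 Interpretation: 100, growth as untreated; towards 0, rising growth inhibition; 0, no net growth; 0 to -100, cell death. Compounds scoring below 10 were considered active.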 The source made the active and inactive calls.

How the values were obtained:
Test in all cases: NCI-60 one-dose screen, 48 h (100 = growth as untreated, 0 = no growth, -100 = all killed)
Conditions in all cases: 10 µM unless noted
SR leukemia = test system: SR leukemia
RPMI-8226 leukemia = test system: RPMI-8226 leukemia
OVCAR-8 ovarian = test system: OVCAR-8 ovarian
OVCAR-5 ovarian = test system: OVCAR-5 ovarian
OVCAR-4 ovarian = test system: OVCAR-4 ovarian
SK-OV-3 ovarian = test system: SK-OV-3 ovarian
IGROV1 ovarian = test system: IGROV1 ovarian
OVCAR-3 ovarian = test system: OVCAR-3 ovarian
HS 578T breast = test system: HS 578T breast
NCI/ADR-RES ovarian = test system: NCI/ADR-RES ovarian
T-47D breast = test system: T-47D breast
BT-549 breast = test system: BT-549 breast
MDA-MB-435 melanoma = test system: MDA-MB-435 melanoma
SW-620 colon = test system: SW-620 colon
MCF7 breast = test system: MCF7 breast
HCT-116 colon = test system: HCT-116 colon
HCC-2998 colon = test system: HCC-2998 colon
KM12 colon = test system: KM12 colon

Measured: growth

COCCNc1ccc2c3c(cccc13)C(=O)N(CCN(C)C)C2=O
inactive: OVCAR-8 ovarian 22.3% | OVCAR-5 ovarian 30.5% | OVCAR-4 ovarian 31.6% | SK-OV-3 ovarian 22.9% | IGROV1 ovarian 18.1% | OVCAR-3 ovarian 17.9% | HS 578T breast 50.8% | NCI/ADR-RES ovarian 31.4% | BT-549 breast 17.7% | MDA-MB-435 melanoma 25.9% | SW-620 colon 24.5% | HCT-116 colon 10.9% | HCC-2998 colon 28.6% | KM12 colon 24.9%
active: SR leukemia -40.1% | RPMI-8226 leukemia -0.282% | T-47D breast -10.9% | MCF7 breast -16.5%

COc1ccc2c(c1)c(-c1nonc1-c1cn(C)c3ccccc13)cn2C
active: OVCAR-3 ovarian 3.08% | MDA-MB-435 melanoma 1.09%
inactive: SR leukemia 30.1% | RPMI-8226 leukemia 21.2% | OVCAR-8 ovarian 35.6% | OVCAR-5 ovarian 52% | OVCAR-4 ovarian 45.5% | SK-OV-3 ovarian 44.6% | IGROV1 ovarian 42.5% | HS 578T breast 16.7% | NCI/ADR-RES ovarian 17.1% | T-47D breast 33.5% | BT-549 breast 60.2% | SW-620 colon 24.5% | MCF7 breast 24% | HCT-116 colon 26.6% | HCC-2998 colon 45.4% | KM12 colon 25.7%

Oc1cccc2ccc(N/N=C/c3cc(CN4CCOCC4)c(O)c4ncccc34)nc12
active: SR leukemia 2.95% | SK-OV-3 ovarian -14.9% | NCI/ADR-RES ovarian 2.84%
inactive: RPMI-8226 leukemia 16.2% | OVCAR-8 ovarian 13% | OVCAR-5 ovarian 28.3% | OVCAR-4 ovarian 14.2% | IGROV1 ovarian 18.7% | OVCAR-3 ovarian 23.2% | HS 578T breast 36.3% | T-47D breast 26.9% | BT-549 breast 18.4% | MDA-MB-435 melanoma 23.8% | SW-620 colon 26.2% | MCF7 breast 18.6% | HCT-116 colon 23.5% | HCC-2998 colon 26.6% | KM12 colon 13.7%

COc1cc2c(cc1-c1c(C)noc1C)ncc1nc(C3CCOCC3)n([C@@H](C)COC(F)F)c12
inactive: SR leukemia 28.5% | RPMI-8226 leukemia 18.4% | OVCAR-8 ovarian 45% | OVCAR-5 ovarian 65.2% | OVCAR-4 ovarian 46.4% | IGROV1 ovarian 67% | OVCAR-3 ovarian 42.3% | NCI/ADR-RES ovarian 50.6% | T-47D breast 38.1% | BT-549 breast 64.1% | MDA-MB-435 melanoma 39.7% | SW-620 colon 63.4% | MCF7 breast 18.4% | HCT-116 colon 30.5% | HCC-2998 colon 43.3% | KM12 colon 48.8%
active: SK-OV-3 ovarian 2.74% | HS 578T breast 8.31%

Cc1ccc2oc(=O)cc(C3c4ccc([nH]4)C(c4cc(=O)oc5ccc(C)cc45)c4ccc([nH]4)C(c4cc(=O)oc5ccc(C)cc45)c4ccc([nH]4)C(c4cc(=O)oc5ccc(C)cc45)c4ccc3[nH]4)c2c1 (stereo not drawn)
active: SR leukemia -36.5% | RPMI-8226 leukemia -21.3% | OVCAR-8 ovarian -47.8% | OVCAR-5 ovarian -11.7% | OVCAR-4 ovarian -6.02% | SK-OV-3 ovarian -30.7% | IGROV1 ovarian -20.1% | OVCAR-3 ovarian -65% | HS 578T breast -37% | NCI/ADR-RES ovarian -25% | T-47D breast -28.5% | BT-549 breast -49.8% | MDA-MB-435 melanoma -76.1% | SW-620 colon -7.64% | MCF7 breast -20.9% | HCT-116 colon -78.9% | HCC-2998 colon -68.9% | KM12 colon -73.9%

O=C1C=CC(=O)N1c1ccc2c(c1)Cc1cc(F)ccc1-2
inactive: SR leukemia 70.6% | RPMI-8226 leukemia 28.2% | OVCAR-8 ovarian 99.4% | OVCAR-5 ovarian 93.5% | OVCAR-4 ovarian 83.3% | SK-OV-3 ovarian 103% | IGROV1 ovarian 94% | OVCAR-3 ovarian 115% | HS 578T breast 97.8% | NCI/ADR-RES ovarian 105% | T-47D breast 103% | BT-549 breast 105% | MDA-MB-435 melanoma 102% | SW-620 colon 98.1% | MCF7 breast 90.2% | HCT-116 colon 94.3% | HCC-2998 colon 93.3% | KM12 colon 102%

Cn1cc(C(=O)c2nc(-c3c[nH]c4ccccc34)no2)c2ccccc21
inactive: SR leukemia 44.1% | RPMI-8226 leukemia 78.9% | OVCAR-8 ovarian 91.1% | OVCAR-5 ovarian 66% | OVCAR-4 ovarian 57.3% | SK-OV-3 ovarian 69.8% | IGROV1 ovarian 25.7% | OVCAR-3 ovarian 12.8% | HS 578T breast 56.2% | NCI/ADR-RES ovarian 64.2% | T-47D breast 44.4% | BT-549 breast 69.7% | SW-620 colon 56.8% | MCF7 breast 20% | HCT-116 colon 47.1% | HCC-2998 colon 45.5% | KM12 colon 21.9%
active: MDA-MB-435 melanoma 7.96%

O=c1nc2oc3ccc4ccccc4c3cc-2s1
inactive: SR leukemia 24.3% | RPMI-8226 leukemia 14.7% | OVCAR-8 ovarian 29.8% | OVCAR-5 ovarian 53.3% | OVCAR-4 ovarian 62.5% | SK-OV-3 ovarian 28.5% | IGROV1 ovarian 37.2% | NCI/ADR-RES ovarian 91.1% | T-47D breast 12.6% | BT-549 breast 49% | SW-620 colon 20.8% | MCF7 breast 19.3% | HCT-116 colon 21.1% | HCC-2998 colon 51.4% | KM12 colon 19.5%
active: OVCAR-3 ovarian 6% | HS 578T breast 3.65% | MDA-MB-435 melanoma -58.5%

c1ccc(Cn2cc(-c3nc4ccccc4s3)c3cccnc32)cc1
inactive: SR leukemia 112% | RPMI-8226 leukemia 99.9% | OVCAR-8 ovarian 106% | OVCAR-5 ovarian 103% | OVCAR-4 ovarian 90.9% | SK-OV-3 ovarian 96.1% | IGROV1 ovarian 94.3% | OVCAR-3 ovarian 95.6% | HS 578T breast 110% | NCI/ADR-RES ovarian 98.6% | T-47D breast 94% | BT-549 breast 106% | MDA-MB-435 melanoma 104% | SW-620 colon 105% | MCF7 breast 75.4% | HCT-116 colon 100% | HCC-2998 colon 107% | KM12 colon 92.6%

C(=N/Nc1ncc(-c2cc3cc(-c4ccccc4)ccc3o2)s1)/c1cccs1
inactive: SR leukemia 79% | RPMI-8226 leukemia 70.4% | OVCAR-8 ovarian 99.5% | OVCAR-5 ovarian 93.9% | OVCAR-4 ovarian 89.6% | SK-OV-3 ovarian 113% | IGROV1 ovarian 102% | OVCAR-3 ovarian 97.1% | HS 578T breast 107% | NCI/ADR-RES ovarian 101% | T-47D breast 100% | BT-549 breast 110% | MDA-MB-435 melanoma 95.9% | SW-620 colon 99.7% | MCF7 breast 89.7% | HCT-116 colon 91.5% | HCC-2998 colon 100% | KM12 colon 97%

FC(F)(F)Oc1ccc2nc3nc4ccc[nH]c4cc3c2c1
inactive: SR leukemia 43.9% | RPMI-8226 leukemia 71.7% | OVCAR-8 ovarian 69.9% | OVCAR-5 ovarian 115% | OVCAR-4 ovarian 31.5% | SK-OV-3 ovarian 63.8% | IGROV1 ovarian 74.6% | OVCAR-3 ovarian 98.2% | HS 578T breast 56.7% | NCI/ADR-RES ovarian 85.8% | T-47D breast 41.3% | BT-549 breast 84.4% | MDA-MB-435 melanoma 89.2% | SW-620 colon 86.8% | MCF7 breast 16.8% | HCT-116 colon 81.4% | HCC-2998 colon 96.8% | KM12 colon 72.8%

CC1=C[C@H]2c3c(c(O)c(O)c4oc5ccccc5c(=O)c34)[C@H](c3cc(O)c(O)c4oc5ccccc5c(=O)c34)[C@H]2C(C)(C)C1
active: SR leukemia 0.353% | OVCAR-8 ovarian 1.23% | OVCAR-4 ovarian 1.7% | SK-OV-3 ovarian -14.1% | IGROV1 ovarian -4.25% | HS 578T breast -4.62% | T-47D breast 9.72% | BT-549 breast -15.3% | MDA-MB-435 melanoma -36% | MCF7 breast 9.6% | HCT-116 colon -84.8% | KM12 colon -1.27%
inactive: RPMI-8226 leukemia 15.2% | OVCAR-5 ovarian 25.8% | OVCAR-3 ovarian 10.4% | NCI/ADR-RES ovarian 23.9% | SW-620 colon 11.9% | HCC-2998 colon 11.6%

c1csc(C2=NN3C(C2)c2ccccc2OC3c2ccncc2)c1 (stereo not drawn)
inactive: SR leukemia 100% | RPMI-8226 leukemia 92.8% | OVCAR-8 ovarian 96.1% | OVCAR-5 ovarian 108% | OVCAR-4 ovarian 90.9% | SK-OV-3 ovarian 93.8% | IGROV1 ovarian 76.1% | OVCAR-3 ovarian 98.9% | HS 578T breast 87.2% | NCI/ADR-RES ovarian 98.4% | T-47D breast 93.2% | BT-549 breast 92.4% | MDA-MB-435 melanoma 99.6% | SW-620 colon 103% | MCF7 breast 77.3% | HCT-116 colon 102% | HCC-2998 colon 96.3% | KM12 colon 92.2%

C#CCOc1ccc2ncnc(NCc3cccc(NC(=O)CCl)c3)c2c1
active: IGROV1 ovarian -68.1% [8.25 µM]
inactive: SR leukemia 15.7% [8.25 µM] | RPMI-8226 leukemia 21% [8.25 µM] | OVCAR-8 ovarian 17.2% [8.25 µM] | OVCAR-5 ovarian 55.3% [8.25 µM] | OVCAR-4 ovarian 31.6% [8.25 µM] | SK-OV-3 ovarian 83% [8.25 µM] | OVCAR-3 ovarian 24.2% [8.25 µM] | HS 578T breast 50.2% [8.25 µM] | NCI/ADR-RES ovarian 77.7% [8.25 µM] | T-47D breast 33.2% [8.25 µM] | BT-549 breast 46.6% [8.25 µM] | MDA-MB-435 melanoma 53.4% [8.25 µM] | SW-620 colon 19.9% [8.25 µM] | MCF7 breast 15.5% [8.25 µM] | HCT-116 colon 14.6% [8.25 µM] | HCC-2998 colon 99.7% [8.25 µM] | KM12 colon 59.7% [8.25 µM]

O=C1NC(=Nc2ccc(O)cc2)S/C1=C\c1cccc(Cl)c1
active: RPMI-8226 leukemia 2.99% | MDA-MB-435 melanoma 2.14%
inactive: SR leukemia 23.1% | OVCAR-8 ovarian 84.3% | OVCAR-5 ovarian 110% | OVCAR-4 ovarian 90.3% | SK-OV-3 ovarian 77.1% | IGROV1 ovarian 65.7% | OVCAR-3 ovarian 30.1% | HS 578T breast 63.1% | NCI/ADR-RES ovarian 83.8% | T-47D breast 76% | BT-549 breast 64.9% | SW-620 colon 30.7% | MCF7 breast 18.6% | HCT-116 colon 24.2% | HCC-2998 colon 83.8% | KM12 colon 21.9%

C#CCOc1ccc2ncnc(Nc3cccc(CNC(=O)CCl)c3)c2c1
inactive: SR leukemia 25.1% [8.25 µM] | RPMI-8226 leukemia 37.7% [8.25 µM] | OVCAR-8 ovarian 38.8% [8.25 µM] | OVCAR-5 ovarian 65.9% [8.25 µM] | OVCAR-4 ovarian 27.2% [8.25 µM] | SK-OV-3 ovarian 48.1% [8.25 µM] | OVCAR-3 ovarian 29.3% [8.25 µM] | HS 578T breast 37.8% [8.25 µM] | NCI/ADR-RES ovarian 90.3% [8.25 µM] | T-47D breast 29.6% [8.25 µM] | BT-549 breast 47.7% [8.25 µM] | MDA-MB-435 melanoma 49.6% [8.25 µM] | SW-620 colon 30.4% [8.25 µM] | MCF7 breast 30.4% [8.25 µM] | HCT-116 colon 26% [8.25 µM] | HCC-2998 colon 99% [8.25 µM] | KM12 colon 63.2% [8.25 µM]
active: IGROV1 ovarian -5.04% [8.25 µM]
